Screens as filed in PubChem BioAssay.
RXFP1 agonist: RXFP1 (human) receptor agonism. Q9HBX9. HEK293T-RXFP1 cAMP TR-FRET, 30 min; response scale: percent of porcine relaxin response, buffer zero. Potency, µM (doses to about 57.5 µM), inactives show at the highest dose activation, actives largely listed as activators. actives 0.3% (n = 370,000); active means well fitted activation curve with a large enough effect; inconclusive means small, poorly fitted or top-dose-only effect; further: potency means the concentration at half of the fitted maximal effect; on the % scale 0 is the no-effect control and ±100 the full control effect; nearly all actives have a fitted effect of over 60% in size
Target sequence (Q9HBX9 whole entry, looked up): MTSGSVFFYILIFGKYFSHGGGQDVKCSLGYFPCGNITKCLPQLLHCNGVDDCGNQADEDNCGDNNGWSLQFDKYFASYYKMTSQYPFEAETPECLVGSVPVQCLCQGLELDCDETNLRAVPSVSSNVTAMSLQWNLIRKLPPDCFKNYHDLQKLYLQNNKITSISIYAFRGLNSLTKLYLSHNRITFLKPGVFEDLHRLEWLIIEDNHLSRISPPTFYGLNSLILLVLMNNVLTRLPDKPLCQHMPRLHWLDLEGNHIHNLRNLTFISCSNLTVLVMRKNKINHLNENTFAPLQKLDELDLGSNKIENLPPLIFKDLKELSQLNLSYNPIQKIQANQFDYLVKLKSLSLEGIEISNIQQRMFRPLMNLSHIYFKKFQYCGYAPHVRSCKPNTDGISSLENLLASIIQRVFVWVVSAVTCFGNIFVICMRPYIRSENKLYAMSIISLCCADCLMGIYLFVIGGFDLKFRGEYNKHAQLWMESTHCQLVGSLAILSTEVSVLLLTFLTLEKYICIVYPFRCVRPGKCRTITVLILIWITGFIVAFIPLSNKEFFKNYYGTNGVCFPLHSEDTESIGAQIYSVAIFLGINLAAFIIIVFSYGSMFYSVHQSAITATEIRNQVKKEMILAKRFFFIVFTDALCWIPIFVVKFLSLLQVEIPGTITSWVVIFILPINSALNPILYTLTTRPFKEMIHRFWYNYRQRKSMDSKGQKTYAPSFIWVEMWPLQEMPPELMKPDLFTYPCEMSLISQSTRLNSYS
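Agonist response is measured as cAMP accumulation in an RXFP1-transfected HEK293T line under PDE4 inhibition. Values are scaled between buffer-only and 29 nM porcine relaxin, and EC50s come from standard Hill equation fits.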
RXFP1 antagonist: RXFP1 (human) relaxin receptor antagonism. Q9HBX9. HEK293-RXFP1, relaxin-stimulated cAMP HTRF, 30 min; stronger effect = lower value. activity change, negative = inhibition, % at 57.5 µM. actives 0.59% (n = 350,000). AID 1259400;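 active means activity change of -60% or lower, but not beyond a set lower limit; inconclusive means change between -60% and -40%, or beyond the set limit; inactive means change above -40%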; further: on the % scale 0 is the no-effect control and ±100 the full control effect
gsp antagonist: antagonizes gsp, the McCune-Albright syndrome mutation; actives 0.4% (n = 340,000); gsp-mutant cells, cAMP HTRF, 30 min; Potency, µM (titrated, usually from 76.9 µM), without a hit: at the highest dose activity change, negative = inhibition, hits mostly inhibitors; AID 624288; calls by dose curve; cell line not stated here;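 further: intracellular cAMP measured with PDE inhibitor Ro 20-1724 present during compound exposure; potency means the concentration at half of the fitted maximal effect; on the % scale 0 is the no-effect control and ±100 the full control effect; nearly all actives have a fitted effect of over 65% in size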
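HTRF cAMP measurement after 30 min RT detection following 30 min, 37C compound treatment alongside […] (added as 300 uM solution) in G418-selected cells seeded at 2000/well and grown 16–24 h.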
pAkt inh: inhibitors of Akt phosphorylation; Neuro2A IGF-stimulated pAkt S473 HTRF, 20 min; stronger effect = lower value; activity change, % for hits at 50 µM; actives 0.32% (n = 360,000); in the data active means activity change below about -80%; inconclusive means mostly about -51% to -80%; further: on the % scale 0 is the no-effect control and ±100 the full control effect
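Neuro2A cells in DMEM with 0.5% FBS, overnight at 37 deg C, given compound at single 50 µM final, then IGF (6 nM final) for 20 min at 37 deg C. Lysed; phospho-Akt Ser473 by HTRF after 24 h, 665/615 ratio.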
gsp ag: activates gsp, the McCune-Albright syndrome mutation; gsp mutant cells, cAMP HTRF, 30 min; AID 624287; actives 0.13% (n = 340,000); Potency, µM (highest dose often 76.9 µM), inactives show top-dose activation (cAMP increase), usual class: activators; active means well fitted activation curve with a large enough effect; inconclusive means small, poorly fitted or top-dose-only effect, or another doubt; inactive means no such curve, though single readings can be large or run the other way; cell line not stated here;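 further: phosphodiesterase inhibitor Ro 20-1724 added with compounds to block cAMP breakdown; potency means the concentration at half of the fitted maximal effect; nearly all actives have a fitted effect of over 60% in size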
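Cells stably selected in G418 were plated at 2000/well, grown 16-24 hr, then given compounds in DMSO with the PDE inhibitor […] (300 uM solution added) for 30 min at 37C; cAMP was read by HTRF.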
* = called active by the depositor; i = inactive; ? = inconclusive; . = no result shown; ! = not confirmed by another sample; [ ] = remark or other dose. Sampled rows, rich in hits. Any-hit rate of the full collection: about 1.2%.

SMILES	RXFP1 agonist	RXFP1 antagonist	gsp antagonist	pAkt inh	gsp ag
CCN(CCNC(=O)C1CCN(Cc2nc(-c3ccc(Cl)cc3)oc2C)CC1)c1ccccc1	1.1%	-62.5*	0.8%	i	0.8%
COc1cccc2cc(C(=O)C3=C(O)C(=O)N(Cc4ccco4)C3c3cccnc3)oc12 (configuration not stated)	25.1µM*	8.3	-2.0%	i	10µM*
COc1ccc2c(c1)C(=NNc1ccc(C(=O)O)cc1)c1cc(OC)ccc1-2	1.1%	1.7	-18.9%	i	12.6µM*
CCCN1Cc2cccc(C(=O)Nc3cccc(C(=O)OCC)c3)c2C1=O	4.2%	-8.1	.	.	.
COc1cc(CNn2nnnc2N)cc(Br)c1OCc1c(Cl)cccc1Cl	0.6%	-13.4	39.8µM*	i	-2.9%
Cc1ccc2c(Cl)cc(Cl)c(O)c2n1	.	-6.8	2.9%	i	-26.1%[15.4 µM]
CCOC(=O)C1=C(N)OC2=C(C(=O)CC(C)(C)C2)C1c1ccc(C)s1 (configuration not stated)	-3.8%	-61.6*	-18.8%	i	-6.0%[15.4 µM]
C[C@@H]1CN([C@@H](C)CO)C(=O)CCCn2nncc2CO[C@@H]1CN(C)C(=O)c1ccc(N2CCN(C)CC2)cc1	.	5.8	.	i	10µM*
COC(=O)c1ccc(Nc2nnc(-c3ccc(C)c(S(=O)(=O)N4CCN(C)CC4)c3)c3ccccc23)cc1	5.2%	-2.5	.	.	.
O=C(CSc1ncnc2ccccc12)Nc1cc(S(=O)(=O)N2CCCCC2)ccc1Cl	15.8µM*	1.2	25.3%	i	3.16µM*
O=C(COC(=O)c1c2ccccc2cc2ccccc12)Nc1ncc(C(F)(F)F)cc1Cl	2.5%	-1.8	-0.9%	i	25.1µM*
O=C(NCCCCCCNC(=O)OCCO)OCCO	0.8%	-6.2	10.6%	i	11.7%[15.4 µM]
CCCS(=O)(=O)NCCc1csc2nc(-c3ccc(OC)cc3)nn12	3.4%	-13.7	.	.	.
COc1ccc(N(C)S(=O)(=O)c2ccc3c(c2)n(C)c(=O)c(=O)n3C)cc1	12.8%	.	.	.	.
COc1ccc(N2CCN(CC(O)COc3ccc(C(C)C)c(C)c3)CC2)cc1 (configuration not stated)	2.9%	-4.9	.	.	.
CCN(C(=O)CSc1nc(C)nc2sc(C)c(C)c12)c1ccc(F)cc1	11.4%	2.6	-5.1%	i	?
CCc1nn(CC(=O)Nc2cccc(C(C)=O)c2)c(=O)c2cc3sccc3n12	16.2%	-26.7	.	.	.
CCc1ccc(C(O)(C(C)C)C(CN2CCOCC2)c2ccccc2)cc1 (configuration not stated)	-0.8%	-78.1*	-8.7%	i	-0.4%
COc1ccc(CC(=O)Nc2ccc(-c3nnc(-c4ccccc4)o3)cc2)cc1OC	?	-15.9	4.6%	-118.4%*	21.1%
O=C(c1ccccc1)c1ccc2nc(-c3ccco3)c(-c3ccco3)nc2c1	3.2%	-90.4*	-11.7%	i	-15.5%[15.4 µM]
CCCCn1c(=N)n(CCOc2ccccc2OC)c2ccccc21	-3.7%	-14.3	.	.	.
CCCn1c(N2CCN(CC(=O)NCc3cccs3)CC2)nc2ccccc21	2.0%	-4.7	-18.4%	-109.7%*	0.3%
Cc1ccc(S(=O)(=O)Oc2cccc(/C=N/n3cnnc3)c2)cc1	-0.4%	.	3.2%	i	?
Cc1ccc(N(C(=O)c2snc(C(N)=O)c2N)C(C(=O)NCC2CCCO2)c2ccc(C)o2)c(C)c1 (configuration not stated)	2.3%	-63.4*	-19.9%	i	0.6%[15.4 µM]
O=C(Nc1nc(-c2cc(F)ccc2F)cs1)c1cccc(N2C(=O)CCC2=O)c1	-0.6%	-39.8	39.8µM*	i	-6.5%
SMILES	RXFP1 agonist	RXFP1 antagonist	gsp antagonist	pAkt inh	gsp ag
O=C(O)CCCC(=O)Nc1nc(-c2ccccc2)cs1	3.5%	1.5	?	i	-1.0%
CCOC(=O)N1CCN(C(=O)CN(Cc2ccccc2)S(C)(=O)=O)CC1	2.8%	-20.8	4.0%	i	25.5%
COc1ccccc1NC(=O)/C(C#N)=C/c1cccnc1	4.0%	-0.7	-14.3%	i	?
Cc1coc(C)c1C(=O)CC1(O)C(=O)N(Cc2ccccc2)c2ccccc21 (configuration not stated)	1.7%	0.9	1.3%	-95.0%*	-45.5%
O=C(Nc1nc(-c2ccc(F)cc2)cs1)c1cccc(N2C(=O)CCC2=O)c1	5.4%	-21.8	?	i	-33.6%
O=C(Nc1cccnc1)c1ccc(COc2ccccc2Br)o1	3.1%	14.0	-13.5%	i	-71.6%
COc1cccc(N2CCN(C(c3ccccn3)c3nnnn3C(C)(C)C)CC2)c1 (configuration not stated)	-0.4%	-5.2	6.8%	-105.3%*	-25.0%
Cn1c(=O)c(=O)n(C)c2cc(N3CCCC3)c(NC(=O)c3ccc(C(C)(C)C)cc3)cc21	11.4%	-1.5	.	.	.
N#Cc1ccc(N2CCCC2C(=O)O)c([N+](=O)[O-])c1 (configuration not stated)	-0.3%	-0.3	9.5%	-118.0%*	-9.1%
CCCSc1cc(NCCOC(=O)CCC)c([N+](=O)[O-])c2nonc12	1.8%	-39.9	4.6%	i	27.8%
C=CCOc1cccc(C2C(C(=O)c3ccco3)=C(O)C(=O)N2Cc2cccnc2)c1 (configuration not stated)	29.8%	-2.5	7.1%	i	7.4%[15.4 µM]
CCCC(=O)NC(c1ccc(Cl)cc1Cl)c1ccc2cccnc2c1O (configuration not stated)	1.8%	-61.6*	-6.3%	i	-19.4%
CN1CCN(S(=O)(=O)c2ccc(N(C)CC(=O)Nc3ccc(F)cc3)nc2)CC1	-0.4%	.	.	.	.
Cc1cc(C)n2c(SCC(=O)Nc3cc(C)on3)nnc2n1	26.6%	-0.9	9.6%	i	22.4µM*
CCOc1cc(-c2ccc(OC(=O)c3ccccc3)c(OC)c2)cc(=O)c2c(C)oc(C)c12	2.9%	-97.7*	.	.	.
C=CCSc1nc2c(C(=O)OCC)nnn2c2ccccc12	-1.2%	-11.2	-1.8%	i	?
CN(Cc1ccccc1F)c1nc(-c2cccnc2)nc2ccccc12	-3.0%	-67.3*	?	i	1.0%[15.4 µM]
COc1ccc(S(=O)(=O)c2c(Nc3ccccc3F)sc(C(=O)c3cccc(OC)c3)c2N)cc1	0.5%	-3.2	.	.	.
Cc1nonc1NC(=O)CSc1nc(CCC2CCCC2)nc2ccccc12	?	-10.8	-11.2%	i	20µM*
Cc1ccc(NC(=O)c2oc3ccccc3c2NC(=O)c2ccc(F)c(F)c2)cc1	0.5%	.	.	.	.
Cn1c(=O)c2c(nc(Cc3ccc(N)cc3)n2C)n(C)c1=O	15.8µM*	-2.4	6.9%	i	?
CCc1noc(-c2ccc(N(C)Cc3ccc(OC)cc3)c([N+](=O)[O-])c2)n1	4.0%	.	.	.	.
Cc1nc(C)c(CC(=O)N2CCc3c([nH]c4ccccc34)C2c2ccccn2)s1 (configuration not stated)	1.1%	-75.4*	-3.8%	i	20.7%[15.4 µM]
O=c1oc2ccccc2c(Nc2ccc(Cl)cc2)c1[N+](=O)[O-]	-3.7%	-1.2	28.2µM*	i	-6.1%
Cc1ccc(CNC(=O)NC23CC4CC(CC(C4)C2)C3)cc1	2.4%	-9.2	-11.7%	i	-14.4%[15.4 µM]
Cc1ccc(CNC(=O)c2ccc3c(c2)N(Cc2cccc(C)c2)C(=O)CS3)cc1	4.2%	.	.	.	.
O=C(c1nnsc1S(=O)c1ccc(Cl)cc1)N1CCOCC1 (configuration not stated)	-3.9%	-10.2	-2.2%	i	3.3%[15.4 µM]
Cc1cc(OC(C)C(=O)N2CCC(c3nc4ccccc4o3)CC2)ccc1Cl (configuration not stated)	-0.9%	-61.6*	.	.	.
